Measured values published in the supplement of paper PMC6089552.
Screen size: about 3,200 compounds; about 300 (9.4%) showed activity. The sample holds actives, similar compounds and a random draw of the others, so the mix is not that of the screen.

Tested on: A673/TR/shEF
Experiment: cell viability (LOESS-normalised, relative to median of negative controls) (log2 ratio); higher = more viable cells (less compound effect), active = hit call of the paper (over 3 MAD below the median)
Settings: treatment time: 72 h
How it was run: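 For three days, A673/TR/shEF Ewing sarcoma cells in 384-well plates (1,500 per well) were treated with library compounds at two or more concentrations or with DMSO controls, after doxycycline had been added or withheld 24 h beforehand to induce EWS-FLI1 shRNA knockdown. Viability was read by CellTiter-Glo luminescence on an Envision reader. The data were LOESS-corrected per plate, divided by the median of negative controls and log2-transformed.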

[1] = 0.25 µM, library screen: screen1, EWS-FLI1 expression: high (no doxycycline)
[2] = 0.25 µM, library screen: screen1, EWS-FLI1 expression: low (doxycycline-induced shRNA knockdown)
[3] = 0.25 µM, library screen: screen2, EWS-FLI1 expression: high (no doxycycline)
[4] = 0.25 µM, library screen: screen2, EWS-FLI1 expression: low (doxycycline-induced shRNA knockdown)
[5] = 2.5 µM, library screen: screen1, EWS-FLI1 expression: high (no doxycycline)
[6] = 2.5 µM, library screen: screen1, EWS-FLI1 expression: low (doxycycline-induced shRNA knockdown)
[7] = 2.5 µM, library screen: screen2, EWS-FLI1 expression: high (no doxycycline)
[8] = 2.5 µM, library screen: screen2, EWS-FLI1 expression: low (doxycycline-induced shRNA knockdown)
[9] = 0.025 µM, library screen: screen1, EWS-FLI1 expression: high (no doxycycline)
[10] = 0.025 µM, library screen: screen1, EWS-FLI1 expression: low (doxycycline-induced shRNA knockdown)
[11] = 25 µM, library screen: screen1, EWS-FLI1 expression: high (no doxycycline)
[12] = 25 µM, library screen: screen1, EWS-FLI1 expression: low (doxycycline-induced shRNA knockdown)

Measured: cell viability (log2)

CC(C)NCC(O)COc1cccc2ccccc12 (stereo not given)
inactive: [1] 0.149 | [2] 0.0263 | [3] 0.19 | [4] 0.128 | [5] 0.146 | [6] -0.0491 | [7] 0.0197 | [8] 0.0681

CC(C)NC[C@H](O)COc1cccc2ccccc12
inactive: [3] 0.141 | [4] 0.0581 | [7] 0.131 | [8] 0.11

C=CCc1ccccc1OCC(O)CNC(C)C (stereo not given)
active: [3] -0.203
inactive: [1] 0.0845 | [2] 0.135 | [4] 0.0871 | [5] 0.0928 | [6] 0.0547 | [7] 0.0869 | [8] 0.156

CN1[C@@H]2CC[C@@H]1CC(OC(c1ccccc1)c1ccccc1)C2 (stereo not given in full)
inactive: [1] 0.132 | [2] 0.107 | [3] 0.135 | [4] 0.0858 | [5] 0.0835 | [6] 0.0797 | [7] 0.114 | [8] 0.0926

O=C(CCCCCCC(=O)Nc1ccccc1)NO
active: 8.3 µM, library screen: screen3, EWS-FLI1 expression: high (no doxycycline) -1.12 | 8.3 µM, library screen: screen3, EWS-FLI1 expression: low (doxycycline-induced shRNA knockdown) -0.391 | 25 µM, library screen: screen3, EWS-FLI1 expression: high (no doxycycline) -2.67 | 25 µM, library screen: screen3, EWS-FLI1 expression: low (doxycycline-induced shRNA knockdown) -1.56
inactive: 0.103 µM, library screen: screen3, EWS-FLI1 expression: high (no doxycycline) 0.0138 | 0.103 µM, library screen: screen3, EWS-FLI1 expression: low (doxycycline-induced shRNA knockdown) 0.0808 | [3] 0.16 | [4] 0.101 | 0.308 µM, library screen: screen3, EWS-FLI1 expression: high (no doxycycline) 0.0409 | 0.308 µM, library screen: screen3, EWS-FLI1 expression: low (doxycycline-induced shRNA knockdown) 0.115 | 0.926 µM, library screen: screen3, EWS-FLI1 expression: high (no doxycycline) 0.0465 | 0.926 µM, library screen: screen3, EWS-FLI1 expression: low (doxycycline-induced shRNA knockdown) 0.156 | [7] 0.0836 | [8] 0.0743 | 2.8 µM, library screen: screen3, EWS-FLI1 expression: high (no doxycycline) -0.083 | 2.8 µM, library screen: screen3, EWS-FLI1 expression: low (doxycycline-induced shRNA knockdown) -0.944

O=C(Nc1ccccc1)Nc1ccccc1
inactive: [1] -0.0389 | [2] 0.0106 | [5] 0.0741 | [6] -0.00546

O=C(Cc1ccccc1)NO
inactive: [1] 0.111 | [2] 0.0668 | [5] 0.126 | [6] 0.0445

Cc1c2oc3c(C)ccc(C(=O)NC4C(=O)NC(C(C)C)C(=O)N5CCCC5C(=O)N(C)CC(=O)N(C)C(C(C)C)C(=O)OC4C)c3nc-2c(C(=O)NC2C(=O)NC(C(C)C)C(=O)N3CCCC3C(=O)N(C)CC(=O)N(C)C(C(C)C)C(=O)OC2C)c(N)c1=O (stereo not given)
active: [1] -4.25 | [2] -4.25 | [5] -4.23 | [6] -4.26

COc1ccc(OC)c(CN2CCN(Cc3ccc([N+](=O)[O-])cc3)CC2)c1
inactive: [1] 0.0199 | [2] 0.014 | [5] -0.0107 | [6] 0.0533

O=C(O)c1cc2cc(F)ccc2[nH]1
active: [3] -0.173
inactive: [1] 0.0776 | [2] -0.00933 | [4] 0.0925 | [5] 0.156 | [6] 0.00267 | [7] 0.154 | [8] 0.0908

O=C(O)c1cc2ccccc2[nH]1
inactive: [1] 0.123 | [2] 0.0929 | [5] 0.0969 | [6] 0.132

O=C(O)c1cc2cc(Cl)ccc2[nH]1
inactive: [1] 0.0631 | [2] -0.00653 | [5] 0.106 | [6] 0.0362

Cn1cnnc1SCC(=O)N1c2ccccc2CCc2ccccc21
inactive: [1] 0.0935 | [2] 0.0627 | [5] 0.0921 | [6] 0.0613

O=C(O)Cc1ccc(O)c(O)c1
inactive: [3] 0.133 | [4] -0.00472 | [7] 0.0419 | [8] 0.108

N#C/C(=C\c1ccc(O)c(O)c1)C(=O)NCc1ccccc1
active: [5] -0.573 | [6] -0.157 | [11] -0.423
inactive: [9] 0.245 | [10] 0.0652 | [1] 0.23 | [2] 0.104 | [3] 0.0885 | [4] 0.0797 | [7] 0.253 | [8] 0.0805 | [12] -0.0381

C[C@H](NC(=O)/C(C#N)=C/c1ccc(O)c(O)c1)c1ccccc1
inactive: [3] 0.133 | [4] 0.0775 | [7] 0.118 | [8] 0.0876

N#C/C(=C\c1ccc(O)c(O)c1)C(=O)Nc1ccccc1
active: [5] -0.16 | [11] -0.692
inactive: [9] 0.188 | [10] -0.0571 | [1] 0.155 | [2] 0.0428 | [3] 0.0861 | [4] 0.0194 | [6] 0.0541 | [7] 0.105 | [8] 0.00853 | [12] 0.0298

CC(C)c1cc(/C=C(\C#N)C(=O)NCCCc2ccccc2)cc(C(C)C)c1O
active: [5] -0.147 | [11] -0.351
inactive: [9] 0.249 | [10] 0.00192 | [1] 0.255 | [2] -0.0227 | [6] 0.113 | [12] 0.147

C[C@@H](NC(=O)/C(C#N)=C/c1ccc(O)c(O)c1)c1ccccc1
inactive: [3] 0.139 | [4] -0.0177 | [7] 0.152 | [8] 0.00798

O=C(O)c1cc([N+](=O)[O-])ccc1NCCCc1ccccc1
inactive: [1] 0.00351 | [2] 0.0513 | [3] 0.0917 | [4] 0.092 | [5] -0.0108 | [6] 0.0086 | [7] 0.0503 | [8] 0.0316

N#C/C(=C\c1ccc(O)c(O)c1)C(=O)NCCCc1ccccc1
inactive: [3] 0.175 | [4] 0.0501 | [7] 0.049 | [8] 0.115

N#C/C(=C\c1ccc(O)c(O)c1)C(=O)NCCc1ccccc1
inactive: [3] 0.142 | [4] 0.0983 | [7] 0.163 | [8] 0.0697
